CendR NRP1 mod = alters CendR peptide binding to human NRP-1. 360,000 tested, 0.85% active. AID 602438. FAM-RPARPAR peptide binding to NRP-1, fluorescence polarization. O14786. inhibition, % at 25 µM;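 active = inhibition or corrected inhibition above about 18%, plus a signal ratio from 0.5 to 1.5, limit read from the data, passing the limit was not always enough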
eIF4H inh = inhibitors of RNA binding by human eIF4H; AID 2012; 290,000 tested, 0.94% active; inhibition, % at 35 µM; eIF4H fluorescence polarization binding assay; Q15056;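 note: calls also rest on retests at 20 µM and on dose response follow-up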
PABP FP inh = PABP-poly(A) binding inhibition | PABP-poly(A) RNA binding, fluorescence polarization | inhibition, % at 35 µM | P11940 | 290,000 tested, 1% active;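 note: calls also rest on retests at 20 µM and on dose response follow-up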
MLLE-PAM2 inh = blocks PAM2 peptide binding to the PABP1 MLLE domain | 360,000 tested, 0.36% active | P11940 | inhibition, % at 20 µM | GST-MLLE / FITC-PAM2 fluorescence polarization; in the data active = inhibition above about 35%, passing the limit was not always enough
Of the large screens only hits and unclear results are named; the others gave an inactive call. The list is not random: actives were taken first. Their share in the collection is about 2.1%. Unless noted, the rule behind the calls is not given here.

NS(=O)(=O)c1ccc(-c2ccc(/C=N/Nc3ccc(C(=O)O)cc3)o2)cc1	eIF4H inh 56.4
Cc1cc2oc(=O)cc(CN3CCCC3)c2cc1C	none (no result: eIF4H inh, PABP FP inh)
Cc1nc(S/C(=C\c2ccc(OCc3ccccc3Cl)cc2)C(=O)O)n[nH]1	none
COc1c2ccc(C(=O)NCc3cc(C(F)(F)F)cc(C(F)(F)F)c3)cc2nn1C	CendR NRP1 mod 28
COc1ccc(C(=O)Nc2ccc(C(=O)OCC(=O)c3cccc4ccccc34)cc2)cc1	CendR NRP1 mod 32
Cc1cc(S(=O)(=O)NC2CCCCC2)ccc1OCC(=O)N1CCOCC1	CendR NRP1 mod 27
O=C(Oc1ccc(-n2cnnn2)cc1)c1ccccc1	eIF4H inh 71
COc1ccc(CCn2c(-c3ccco3)nc3nc4ccccc4nc32)cc1	eIF4H inh 67, PABP FP inh 88
CCCCC[C@@H](C)N1C[C@H](COCc2ccccc2)Oc2cc(N3CC[C@H](O)C3)ccc2S1(=O)=O	CendR NRP1 mod 20 (no result: eIF4H inh, PABP FP inh, MLLE-PAM2 inh)
O=C(CN(CC1CCCO1)C(=O)CNS(=O)(=O)c1ccc(Cl)cc1)NCC1CCCO1 (stereo unspecified)	CendR NRP1 mod 30
Cc1cc(C)n(C(=O)N(c2ccccc2)c2ccccc2)n1	none
CCOc1ccc(-c2c(C(=O)N/N=C/C3CCCCC3)nnn2-c2nonc2N)cc1	none
O=C(NC(=S)Nc1cccc(Cl)c1N1CCCCC1)c1ccco1	none
Clc1ccc(OCCCCSc2ncccn2)cc1	MLLE-PAM2 inh 38
O=C(NCc1ccccc1)C1C(c2ccccc2)=Nc2ccccc2N1C(=O)c1ccncc1 (stereo unspecified)	none (no result: eIF4H inh, PABP FP inh, MLLE-PAM2 inh)
COC(=O)c1c(NS(=O)(=O)Cc2ccccc2)sc2c1CCCC2	none
CCOC(=O)N1CCC2(CC1)C(C#N)=C(N)Oc1n[nH]c(C)c12	none
COc1cc(C#N)ccc1OCC(=O)NCc1cccs1	eIF4H inh 1.9
CN(Cc1ccccc1)c1nc(N)c([N+](=O)[O-])c(NCc2ccccc2)n1	CendR NRP1 mod 22.2
[N-]=[N+]=NCC/C=C\C1NS(=O)(=O)OCC1O (stereo unspecified)	none
COc1ccc(/C=C/C(=O)O)cc1S(=O)(=O)Nc1ccc2c(c1)OCO2	CendR NRP1 mod 26
C[C@@]12CCC=C[C@H]1[C@H](c1ccc(C(F)(F)F)cc1)N(Cc1ccccc1)C2=O	CendR NRP1 mod 26
CCCC1Nc2ccc(C(=O)O)cc2C2C=CCC12 (stereo unspecified)	none
CC(C)(C)OC(=O)C[C@@H]1C/C=C\C[C@@H](CC(=O)NCCO)C(=O)NC[C@@H](c2ccccc2)OC1=O	CendR NRP1 mod 18.2 (no result: eIF4H inh, PABP FP inh)
Cc1cccc(NC(=O)CN2C(=O)S/C(=C\c3ccc(-c4cccc(C(=O)O)c4C)o3)C2=O)c1	eIF4H inh 92 (no result: CendR NRP1 mod, MLLE-PAM2 inh)
O=C1c2cc(Cl)ccc2OC2(CCNCC2)C12CC(c1ccc(Cl)cc1)=NO2 (stereo unspecified)	CendR NRP1 mod 25
CCc1ccccc1N(CC(=O)N/N=C/c1ccc(OC(=O)OC)c(OC)c1)S(C)(=O)=O	none
CCOC(=O)C1=C[C@@H](C(C)(C)C)N(S(=O)(=O)c2ccc([N+](=O)[O-])cc2)[C@H]1c1ccccc1	CendR NRP1 mod 23 (no result: eIF4H inh, PABP FP inh)
N#C/C(=C/c1ccc(N2CCCCC2)o1)c1cccc(F)c1	eIF4H inh 87.4, PABP FP inh 85.5
C=CCn1c(-c2ccc(Cl)cc2)cnc1SC(C)C(=O)NC(N)=O (stereo unspecified)	none
COc1ccc2c(c1)OC[C@H]1[C@H]2N2C(=O)c3cc(Br)ccc3NC(=O)[C@@]2(C)[C@H]1c1ccccc1	none (no result: eIF4H inh, PABP FP inh)
c1ccc2c3n(nc2c1)CCCO3	CendR NRP1 mod 32 (no result: eIF4H inh, PABP FP inh)
COC(=O)C1=C(O)/C(=C\c2sccc2C)N=C1C	eIF4H inh 65, PABP FP inh 4.9
Cc1nnc(NC(=O)CSc2nnc(-c3ccco3)n2C(C)C)s1	none
CC1CCN(C(=O)COC(=O)COc2ccccc2C#N)CC1	none (no result: eIF4H inh, PABP FP inh)
N#Cc1cc(C#N)c(N2CCN(c3ccccn3)CC2)nc1N	none
O=[N+]([O-])c1ccc(Cl)c(-c2ccc(/C=N/c3c(-c4ccco4)nc4ccccn34)o2)c1	eIF4H inh inconclusive, PABP FP inh 73.9
N=c1sccn1CC(=O)Nc1ccccc1Cc1ccccc1	none
C=CCn1c(=N)c(C#N)cc2c(=O)n3ccccc3nc21	CendR NRP1 mod 36.1
O=C(N/N=C/c1sc(=O)[nH]c1-[n+]1ccc2ccccc2c1)c1ccccc1[O-]	none (no result: eIF4H inh, PABP FP inh)
Nc1ccn(C2CSC(CO)O2)c(=O)n1 (stereo unspecified)	none (no result: eIF4H inh, PABP FP inh, MLLE-PAM2 inh)
N#Cc1cnn2c(-c3cccc([N+](=O)[O-])c3)ccnc12	none (no result: eIF4H inh, PABP FP inh)
Cc1cc(SCC(N)=O)nc(SCC(=O)c2ccccc2)n1	none
COc1ccc2oc(-c3ccncc3)cc(=O)c2c1	MLLE-PAM2 inh 40 (no result: eIF4H inh, PABP FP inh)
CN(c1ccccc1)S(=O)(=O)c1cccc(C(=O)OCC(=O)NCCCN2CCCC2=O)c1	PABP FP inh 64.1
CCOc1ccc(NC(=O)C2CCN(S(=O)(=O)c3ccc4c(c3)NC(=O)C(C)S4)CC2)cc1 (stereo unspecified)	none
COc1ccc(C(=O)NCCNc2nc3cc(C)c(C)cc3cc2C)cc1	none
CC(=O)N1CCN(C(=S)c2ccc([N+](=O)[O-])cc2)CC1	CendR NRP1 mod 18
Cc1cc(C(F)(F)F)nn1CC(=O)NNC(=S)Nc1ccc(Cl)cc1	none
CC(=O)N1CCN(c2ccc(NC(=O)c3ccc(Cl)c([N+](=O)[O-])c3)cc2)CC1	none
CN(C)c1ccc(N=Nc2ccc(C(=O)O)cc2)cc1	eIF4H inh 70, PABP FP inh 64
O=C(COC(=O)C1CCC(N2C(=O)C3C4CCC(C4)C3C2=O)CC1)c1ccc(F)cc1 (stereo unspecified)	none
COc1cc(C2Nc3cccc4cccc(c34)N2)ccc1OC(C)=O	eIF4H inh 105.4, PABP FP inh 88.5
Cc1cccc(S(=O)(=O)NC(=O)C2(C)CCN2C(=O)CCc2ccccc2)c1 (stereo unspecified)	CendR NRP1 mod 27 (no result: eIF4H inh, PABP FP inh)
O=C1OC(c2cccs2)=N/C1=C/c1ccc(-c2cccc(C(=O)O)c2)o1	PABP FP inh active
O=C(CSc1nnc(-c2ccccn2)o1)Nc1ccccc1F	none
CC(C)c1ccc(S(=O)(=O)N2CCN(C(=O)CN3C(=O)c4ccccc4C3=O)CC2)cc1	CendR NRP1 mod 30.1 (no result: eIF4H inh, PABP FP inh)
CN(C)Cc1ccccc1C(O)(c1ccccc1)c1ccccc1	none
c1ccc(CCN2CCN=C2Nc2ccccc2)cc1	none
Cc1nc2c(OCCOc3ccccc3)cccn2c1N(C)C(=O)CCC1CCCC1	none (no result: eIF4H inh, PABP FP inh)
Nc1nnc(SC2CC(=O)N(c3ccccc3)C2=O)s1 (stereo unspecified)	MLLE-PAM2 inh 42
CCOCCc1nnc(NC(=O)Cc2c(F)cccc2Cl)s1	none
Cc1ccc(C(=O)Nc2nnc([C@H]3C[C@H](O)[C@@H](CO)O3)s2)cc1	CendR NRP1 mod 30.0 (no result: eIF4H inh, PABP FP inh)
COc1ccc(CN2C(=O)CCC2(C)c2nnnn2-c2ccc3c(c2)OCCO3)cc1 (stereo unspecified)	none (no result: eIF4H inh, PABP FP inh, MLLE-PAM2 inh)

Screens: PubChem, Sanford-Burnham Center for Chemical Genomics
